{
  "source": "PubChem BioAssay AID1486",
  "about": "(The Scripps Research Institute Molecular Screening Center, 2009)",
  "note": "Out of some 220,000 compounds screened, about 2,400 (1.1%) were called active. The entries come from a sample that favours actives as a whole. Unmarked numbers belong to inactive results.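 How the source made its calls: active means inhibition above a per-campaign cutoff, the mean inhibition of all tested compounds plus 3 SD (cut at about 27% in these data); inactive means the rest.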",
  "data": [
    {"assay": "growth loss in parental Ba/F3 cells – cell-based, murine pro-B, CellTiter-Glo luminescence, counter-screen for JAK2V617F inhibitor project (AID 1486);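 further: 0% = DMSO wells and 100% = JAK Inhibitor I control wells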", "conditions": "Ba/F3 parental viability, CellTiter-Glo ATP luminescence; at 5.6 µM; active compounds read high", "values": [
      {"smiles": "CCOc1ccc(-c2cc(C)[n+](CCN(CC)CC)c(-c3ccc(OCC)cc3)c2)cc1", "inhibition": "81.7% (active)"},
      {"smiles": "CC(C)c1ccc(-n2c(O)c(/C=N/N3CCOCC3)c(=O)[nH]c2=S)cc1", "inhibition": "2.53%"},
      {"smiles": "CC/C(=N\\NC(=O)c1ccccc1O)c1c(O)n(Cc2ccccc2)c(=O)[nH]c1=O", "inhibition": "-2.72%"},
      {"smiles": "COc1cc(OC)cc(C2(C#N)CCN(C)CC2)c1", "inhibition": "-2.96%"},
      {"smiles": "CCOP(=O)(OCC)C(NC(=O)NC)C(N)=O", "note": "(stereo not given)", "inhibition": "4.51%"},
      {"smiles": "O=C1CC(=O)N(Cc2ccccc2)C(=O)N1CCCCCCN1C(=O)CC(=O)N(Cc2ccccc2)C1=O", "inhibition": "-0.44%"},
      {"smiles": "COc1ccc(-n2c(O)c(C(C)=Nc3ccc4c(c3)CCC4)c(=O)[nH]c2=O)cc1", "inhibition": "2.36%"},
      {"smiles": "O=c1[nH]c(=O)n(CCc2ccc(F)cc2)c(O)c1/C=N/N1CCCCC1", "inhibition": "-4.39%"},
      {"smiles": "CN(C)CC1Oc2ccccc2OC1(O)c1ccccc1", "note": "(stereo not given)", "inhibition": "8.72%"},
      {"smiles": "COCc1cc(OC(=O)N(C)C)nc(-c2ccc(C)c(Cl)c2)n1", "inhibition": "3.28%"},
      {"smiles": "CCCCCCCCCCCCn1ccc(=N)cc1", "inhibition": "102% (active)"},
      {"smiles": "CC1(C)Cc2c(C#N)c(N3CCNCC3)nc(-c3ccco3)c2CS1", "inhibition": "1.77%"},
      {"smiles": "COc1ccc(-n2c(-c3ccccc3)nc3ccccc3c2=O)cc1", "inhibition": "1.83%"},
      {"smiles": "CNC(=O)O/N=C(\\N)Cc1csc2ccc(Cl)cc12", "inhibition": "3.22%"},
      {"smiles": "Cc1ccc(CN2CCCC(C(=O)c3ccc4c(c3)OCO4)C2)cc1C", "note": "(stereo not given)", "inhibition": "2.33%"},
      {"smiles": "O=c1c2ccccc2nc(/C=C/c2ccco2)n1-c1ccccc1O", "inhibition": "-6.32%"},
      {"smiles": "CC1=CC(=Cc2sc3ccccc3[n+]2C)C=C(C)O1", "inhibition": "106% (active)"},
      {"smiles": "CCC(C)n1c(O)c(/C=N/Nc2nc3c(c(=O)n(C)c(=O)n3C)n2C)c(=O)[nH]c1=S", "note": "(stereo not given)", "inhibition": "-0.78%"},
      {"smiles": "CCOc1cccc(=NC2CCCCC2)c2c(C)[nH]c(C)c12", "inhibition": "50.8% (active)"},
      {"smiles": "CC1=C(C(=O)Nc2ccccc2)S(=O)(=O)CCO1", "inhibition": "0.55%"}
    ]}
  ]
}
